Source: PubChem BioAssay
Most compounds without a hit are left out; they make up all but 2.4% or so of the library.
D2 ag-1: activates the human D2 dopamine receptor | P14416 | HEK293 T-REx D2 cells, calcium flux agonist mode | activation, % at 2 µM | hit rate 0.53% among 340,000 | AID 485358;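 active = activation over 3 SD above normal in the single-dose calcium agonist read, cut at about 30% in these data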; also: 0% is about no effect
Target sequence (P14416 whole entry, looked up): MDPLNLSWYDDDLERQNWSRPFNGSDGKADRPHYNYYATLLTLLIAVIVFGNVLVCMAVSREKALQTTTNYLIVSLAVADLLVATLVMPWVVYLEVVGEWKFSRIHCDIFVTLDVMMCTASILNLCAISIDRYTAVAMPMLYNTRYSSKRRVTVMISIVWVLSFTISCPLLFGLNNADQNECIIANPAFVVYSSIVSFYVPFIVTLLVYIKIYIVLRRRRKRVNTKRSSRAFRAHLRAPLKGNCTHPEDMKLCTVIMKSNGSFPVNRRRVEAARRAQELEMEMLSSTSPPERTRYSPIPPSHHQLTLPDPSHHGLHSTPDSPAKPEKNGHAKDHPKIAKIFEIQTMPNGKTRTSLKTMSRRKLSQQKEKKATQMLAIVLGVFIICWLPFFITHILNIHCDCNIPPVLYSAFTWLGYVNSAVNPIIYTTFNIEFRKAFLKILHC
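Tetracycline-induced HEK293 T-REx cells with force-coupled D2 receptor, plated overnight at 30 C, loaded with no-wash calcium dye. After a 10 s baseline, compound was pin-added and calcium flux read kinetically for 180 s; calcium rises flagged agonists.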
D2 PAM-1: potentiates the human D2 dopamine receptor allosterically; P14416; DiscoveRx D2 beta-arrestin cells, luminescence, 90 min; 100% = 57 uM dopamine signal; potentiation, % (no concentration beside the values); hit rate 0.23% among 360,000; in the data active = potentiation above about 50%; inconclusive = mostly about 30% to 49%
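PathHunter beta-arrestin assay in DiscoveRx D2 cells. Compounds were added with an EC20 of dopamine (50 nM final) for 90 min at 37 deg C. Luminescence was read 1 h after detection reagent, with 57 uM dopamine as the EC100 control.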
D2 antag: antagonizes the human D2 dopamine receptor. P14416. HEK293 TREx D2 cells, calcium flux, dopamine EC80. inhibition, % at 10 µM. hit rate 2% among 340,000; in the data active = inhibition above about 30%; inactive = below that, where a call was filed; also: 0% is about no effect
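Calcium flux kinetic readout in an inducible HEK293 TREx D2 line plated overnight at 30 C. After 180 s compound exposure, an EC80 dopamine challenge follows with another 180 s kinetic read to detect antagonism.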
D2 PAM-2: D2 dopamine receptor (human) potentiation | P14416 | hit rate 0.34% among 340,000 | HEK293 T-REx D2, calcium flux, EC20 dopamine potentiation | potentiation, % at 10 µM | AID 485347;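 active = potentiation over 3 SD above the plate norm, cut at about 30% in these data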; also: 0% is about no effect
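Potentiation of an EC20 dopamine calcium response measured kinetically over 180 s, after a preceding 180 s compound-only read flagging agonists. Cells: inducible Hek293 Trex D2 line, 4000/well, cultured overnight at 30 C before dye loading.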
D2 ag-2: human D2 receptor agonism in beta-arrestin assay; P14416; DiscoveRx PathHunter D2 beta-arrestin, luminescence, 90 min; 100% = 57 uM dopamine signal; activation, % (no concentration beside the values); hit rate 0.084% among 360,000; AID 624465; in the data active = activation above about 40%; inconclusive = between about 15% and that limit
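Agonist mode: compounds alone added to overnight-plated D2 PathHunter cells for 90 min at 37 C, with 57 uM final dopamine (EC100) defining full response. Beta-arrestin recruitment detected by chemiluminescent reagent, read after 1 h at ambient temperature.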
Active calls of the source: *; u = inconclusive; x = no result given; ! = a repeat was not active.

SMILES	D2 ag-1	D2 PAM-1	D2 antag	D2 PAM-2	D2 ag-2
O=C(NC1(C(F)(F)F)C(=O)Nc2c1c(=O)[nH]c(=O)n2CCc1ccccc1)c1ccc(Cl)cc1Cl (stereo not given)	0	x	x	-4	x
CC(=O)c1c(N2CCN(Cc3ccccc3)CC2)[nH]c(-c2ccccc2)nc1=S	1	-55	73*	-21	-2
CCn1c(SCC(=O)Nc2ccc3c(c2)c2ccccc2n3CC)nnc1-c1ccco1	0	-21	45*	9	0
O=C1C2CCCCN2C(=O)N1CCCCN1CCN(c2ccc(F)cc2)CC1 (stereo not given)	0	-4	11	-24	-5
O=C(Nc1ccccc1N1CCOCC1)c1cc(-c2ccco2)nc2ccccc12	0	16	2	7	2
COc1ccc(-n2c(Cc3cccn3C)nnc2SCC(=O)N2CCC(C)CC2)cc1	-1	-1	-13	-6	-3
C/C(=C\C(=O)c1ccncc1)Nc1ccccc1O	x	50*	x	x	10
COC(=O)C1=CO[C@@H](C)[C@H]2CN3CCc4c([nH]c5ccccc45)[C@@H]3C[C@H]12	0	-37	71*	-23	-7
COc1cccc(-c2nnc3sc(C4CCCCC4)nn23)c1	1	-8	4	16	-2
CCC(c1nnnn1C1CCCC1)N1CCN(c2ccccc2F)CC1 (stereo not given)	-1	-6	4	-14	0
COc1ccc(Cl)cc1C(=O)NCCCn1ccnc1	1	-8	2	-12	3
Cc1ccc(S(=O)(=O)CCC(=O)OCC(=O)N2c3ccccc3NC(=O)C2(C)C)cc1	0	-15	90*	6	-3
Cc1cccc2c1N(CCOc1ccccc1Cl)C(=O)C2=O	-1	-36	30*	-8	-14
COc1ccc(C(CNC(=O)c2oc3ccc(Cl)cc3c2C)N2CCCCC2)cc1 (stereo not given)	-1	-17	-21	-14	-4
O=C(O)/C=C/C(=O)N1CCN(S(=O)(=O)c2cccc(C(F)(F)F)c2)CC1	0	u	31*	5	3
Cn1c(=O)c2c(nc(-n3ccnc3)n2Cc2ccc([N+](=O)[O-])cc2)n(C)c1=O	0	-14	31*	-1	-3
O=C(Cn1c(=O)ccc2cc(S(=O)(=O)N3CCCC3)ccc21)Nc1ccccc1	0	x	x	x	x
CCN(CC)C(=O)C(C)OC(=O)c1ccc(O)cc1 (stereo not given)	0	3	30*	12	1
O=C1Cc2cc(S(=O)(=O)NCc3ccccc3Cl)cc3c2N1CCC3	0	-3	11	34*	-2
CCCCNC(=S)N(C)/N=C/c1ccc(F)cc1	-2	-21	91*	7	-1
O=C(C1CC1)N1CCc2cc(Br)cc(S(=O)(=O)N3CCN(c4ccccn4)CC3)c21	1	10	46*	-1	-2
OC(COc1ccc(Cl)cc1)CN1CCN(c2cccc(Cl)c2)CC1 (stereo not given)	2	-16	73*	-22	3
Cc1nn(-c2ccc(N3CCCC3)nn2)c(C)c1CCC(=O)NCc1ccc(OC(C)C)cc1	1	x	x	-5	x
CCOc1ccc(S(=O)(=O)NCCC(=O)NCCOc2ccccc2)cc1	0	u	-8	-5	-2
COC(=O)c1ccc(NC(=O)C(C)Sc2nc(=O)cc(N)n2CCc2ccccc2)cc1 (stereo not given)	0	x	x	x	x
SMILES	D2 ag-1	D2 PAM-1	D2 antag	D2 PAM-2	D2 ag-2
O=C(Nc1ccc(F)cc1)C1(S(=O)(=O)c2ccc(Cl)cc2)CC1	-1	1	37*	-5	0
O=C(Nc1ccc(N2CCN(c3ccc(F)cc3)CC2)c(C(=O)O)c1)c1ccccc1F	x	x	x	-5	x
O=C(CSc1nnc(-c2cccc(F)c2)o1)N1CCCC1	0	-4	32*	0	-4
N=C1/C(=C\c2coc3ccccc3c2=O)C(=O)N=C2SC(c3ccncc3)=NN12	59*	2	17	-8	5
COc1ccccc1N1CCN(C2CCN(C(=O)COc3cccc(C)c3)CC2)CC1	0	-40	69*	-13	0
O=C(NC1CCCCC1)c1cc(-c2ccc(F)cc2)on1	-2	1	6	39*	-3
Cc1ccc(NC(=O)c2cccs2)cc1NC(=O)c1cccnc1	x	77*	x	x	-1
O=C(CSc1nc(-c2ccccc2)[nH]c1-c1ccccc1)Nc1ccc2c(c1)OCCO2	-1	x	x	-13	x
COc1ccc2c(c1)-c1nc(/N=C/c3ccc(O)cc3)sc1CC2	-1	-15	45*	-6	3
O=C(C1CCCN(S(=O)(=O)c2cccc3nsnc23)C1)N1CCN(c2ccccc2Cl)CC1 (stereo not given)	1	x	x	-8	x
O=C(CN1CCCCC1)Nc1ccc(S(=O)(=O)N2CCCCCC2)cc1	-1	-12	-10	-5	-2
CCC1CCCCN1S(=O)(=O)c1ccc(NC(=O)c2nc(SC)ncc2Cl)cc1 (stereo not given)	0	x	x	13	x
Cc1cc(C)cc(NC(=O)CC(C)n2nc(C)cc2C)c1 (stereo not given)	1	x	x	-5	x
Cc1ccc(-c2noc(CCC(=O)NCc3ccco3)n2)cc1	0	-1	60*	6	0
COc1ccc(N2CCN(C(CNS(=O)(=O)c3c(C)cc(C)cc3C)c3ccco3)CC2)cc1 (stereo not given)	1	x	x	-3	x
CC(=O)Nc1ccc(-c2nnc3n(CC(C)C)c(=O)c4ccccc4n23)cc1	-1	x	x	-3	x
OC1CCCCC1Sc1nc2ccccc2s1 (stereo not given)	0	-2	40*	-12	-2
Cc1ccc(-c2cc(C(F)F)nc(NCc3cccnc3)n2)cc1	1	-23	1	42*	-2
O=C(CN1CCc2cc3c(cc2C1)OCCCO3)Nc1c(F)cccc1F	1	-25	42*	-3	-1
CCC1(C)SC(NC(C)=O)=NN1C(C)=O (stereo not given)	4	-6	0	8	-2
Cc1c(C(Nc2ccccn2)c2ccc(Cl)cc2)c(=O)n(-c2ccccc2)n1C (stereo not given)	0	7	0	26	1
CN(CCc1ccccc1)C(=O)c1ccc(NC(=O)Cc2ccc(NC(=O)C3CCN(C(=O)C4CCC4)CC3)cc2)cc1	x	x	x	x	0
CC(=O)N1CCc2cc(Br)cc(S(=O)(=O)NCc3ccc(Cl)cc3)c21	-1	-20	68*	-17	4
Cc1ccc(/C=N/NC(=O)C2CC(=O)N(c3ccccc3)C2)s1 (stereo not given)	-1	-22	-18	-8	-4
N/C(=N\OC(=O)N1c2ccccc2Sc2ccccc21)c1ccccc1	-1	5	-2	2	5
Cc1cc(C(=O)NCCCn2ccnc2)sc1-c1ccccc1	0	-15	47*	-29	-2
COc1ccc(C(=O)N(Cc2ccc(N(C)C)cc2)Cc2ccco2)cc1Cl	0	x	x	-2	x
